Screening results: PubChem BioAssay, Broad Institute
PrP UTR inh = inhibition of PrP 5' UTR reporter expression. cell-based PrP 5' UTR mRNA reporter, plate reader. inhibition, % (no concentration beside the values). 0.35% of 340,000 active. AID 488862, 2010; in the data active = inhibition above about 52%; also: 0 = median of the neutral control wells
Mtb BioA inh = M. tuberculosis BioA enzyme inhibitors, primary screen, biochemical, plate reader, single point, HTS. 7,8-diaminopelargonic acid synthase BioA (Mycobacterium tuberculosis). purified M. tuberculosis BioA enzyme. inhibition, % at 9.99 µM. 0.096% of 360,000 active. AID 602481, 2012; in the data active = inhibition above about 40%
TcdB GH inh = TcdB glycohydrolase inhibitors, primary screen, biochemical, single point, plate reader; inhibition, % at 9.99 µM; TcdB glycohydrolase enzymatic assay; Toxin B (Clostridioides difficile), P18177; 0.24% of 350,000 active; in the data active = inhibition above about 10%
Y pestis TopoI = Yersinia pestis topoisomerase I inhibitors, primary screen, biochemical, cleavage product accumulation, plate reader, single point | DNA topoisomerase I (Yersinia pestis CO92) | Y. pestis Topo-I cleavage product accumulation | activity, % at 10 µM | 0.064% of 360,000 active | AID 504884, 2011; in the data active = activity above about 50%, passing the limit was not always enough
An asterisk follows results filed as active; nt = no result shown; + = active, no number; ! = a repeat was not active. Rows were chosen to be rich in hits. Some 0.57% of all compounds tested hit in one or more screens of this group.

SMILES	PrP UTR inh	Mtb BioA inh	TcdB GH inh	Y pestis TopoI
Cc1ccc(S(=O)(=O)Oc2cccc(/C=N/n3cnnc3)c2)cc1	-4.1	nt	10.5*	-2.7
CN(C)c1ccc2nc3ccc(=O)cc-3sc2c1	nt	0.9	-0.5	+
CCC(=O)N[C@@H]1C=C[C@H](CC(=O)NCc2ccccc2F)O[C@@H]1CO	nt	-3.1	-1.1	nt
O=C(C[C@H]1CC[C@@H]2[C@H](COC[C@H](O)CN2S(=O)(=O)c2ccc(Cl)cc2)O1)N[C@H]1CCN(Cc2ccccc2)C1	nt	0.3	0.5	nt
COc1ccc(NC(=O)Cn2cnc3sc(C)c(S(=O)(=O)N4CCOCC4)c3c2=O)c(OC)c1	-0.8	0.2	15.4*	4.1
Cc1cc(C)nc(SCC(=O)c2ccc(O)c(O)c2)n1	12.4	-0.5	10.9*	2.5
Clc1ccc(OCc2nn3c(C4CCCCC4)nnc3s2)cc1	-9.2	7.1	nt	54.3*
NC1=NC[C@H](Cc2ccc(O)cc2)N1CCc1cc(C(F)(F)F)cc(C(F)(F)F)c1	-20.7	4.8	10.7*	-9.2
COc1ccc(-c2nsc3c(N4CCN(S(=O)(=O)c5ccccc5F)CC4)ncnc23)cc1	-16.6	0.8	nt	1.3
CCOC(=O)C1(CCc2ccccc2)CCN(C(=O)C2=C(C)OCCO2)CC1	-37.6	nt	1.6	23.1
OCC1CCCN(C(=S)Nc2ccc(Nc3ccccc3)cc2)C1 (stereo unspecified)	-57.5	1.4	10.7*	-1.4
Cc1ccccc1-c1ccc2c(c1)O[C@@H](CN(C)Cc1ccncc1)[C@H](C)CN([C@H](C)CO)S2(=O)=O	nt	-0.6	1.2	nt
CCO[C@H]1OC(C(=O)N2CCOCC2)=C[C@@H](C2CCCCC2)[C@@H]1CCCO	nt	-1.0	0.3	nt
O=C(Nc1ccn(CCCN(CCCn2ccc(NC(=O)OCc3ccccc3)nc2=O)CCc2cc3ccccc3[nH]2)c(=O)n1)OCc1ccccc1	-19.8	-1.3	1.2	77.0*
COC(=O)C[C@@H]1CC[C@@H]2[C@H](COc3ccc(NC(=O)c4cnccn4)cc3C(=O)N2C)O1	nt	19.1	nt	nt
CSc1nc(Cl)cc(Nc2ccc(O)cc2)n1	-30.7	nt	14.9*	-12.9
CC(C)(C)OC(=O)NCc1ccc(NC(=O)c2nc[nH]c2C(=O)NCCCNC(=O)c2[nH]cnc2C(=O)Nc2ccc(CNC(=O)OC(C)(C)C)cc2)cc1	22.5	-2.0	nt	79.2*
O=C(Nc1ccccc1F)N1C[C@@H]2N[C@H](C1)C2c1ccc(-c2cccc(F)c2)cc1 (stereo partly specified)	nt	nt	23.5*!	nt
CCCNC(=O)Nc1ccc2c(c1)C(=O)N(C)C[C@@H](OC)[C@@H](C)CN(S(C)(=O)=O)[C@H](C)CO2	nt	nt	-1.1	nt
CCOc1ccc(CN2C(=O)c3ccccc3C2=O)cc1C(=O)Nc1nnc(SCC)s1	-10.6	0.0	nt	1.3
COc1ccc(-c2nc(N)ncc2-c2ccccc2OC)c(O)c1	-8.4	0.1	12.8*	-1.8
CCN(C(=O)CN1C(=O)NC2(CCC(C)CC2)C1=O)C1CCCCC1 (stereo unspecified)	nt	-0.3	13.7*	-2.4
CN1C(=O)C(c2nnc(Nc3cccc4ccccc34)s2)C2CC1(C)Oc1ccccc12 (stereo unspecified)	-24.8	nt	10.9*	3.9
CN1c2ccc(-c3ccccc3)cc2[C@H]2[C@H](CCN2C(=O)CN2CCOCC2)[C@H]1CO	nt	24.4	13.8*	nt
CC(C)OC(=O)c1cccc(C(=O)Oc2ccc(Br)cc2)n1	-19.4	0.7	nt	6.8
SMILES	PrP UTR inh	Mtb BioA inh	TcdB GH inh	Y pestis TopoI
O=C(Nc1ccc(NC(=O)c2ccco2)cc1)c1ccco1	-23.2	0.4	0.4	-2.5
Cc1onc(-c2c(F)cccc2Cl)c1C(=O)Nc1nnc(C(F)(F)F)s1	-11.9	2.0	15.6*	1.8
COc1ccc(C(=O)N2CC(=O)Nc3ccccc32)cc1S(=O)(=O)N1CCOCC1	nt	-1.1	-0.2	0.5
CCOC(=O)c1cnc2c(-c3ccccc3)c(-c3ccccc3)nn2c1C	-21.6	-1.5	-0.2	6.1
COc1ccc(CN(C)C[C@@H]2Oc3ccc(NC(=O)CCC(F)(F)F)cc3C(=O)N([C@@H](C)CO)C[C@@H]2C)cc1	nt	4.7	-1.6	nt
CCCCCCCCN1[C@@H](CC(=O)OCC)c2cc(C(F)(F)F)ccc2S1(=O)=O	-5.8	2.1	1.8	70.2*
CCCn1c(N2CCC(Cc3ccccc3)CC2)nc2c1c(=O)[nH]c(=O)n2C	-9.0	2.8	nt	51.6*
COc1ccc(C(CNC(=O)c2oc3ccc(OC)cc3c2C)N2CCCC2)cc1 (stereo unspecified)	-10.4	-6.8	11.8*	-3.1
COC(=O)c1sc2nc(SCc3ccccc3C)n(N)c(=O)c2c1C	-6.2	nt	16.4*	-4.6
Cc1nc2ccccn2c1-c1csc(NCc2ccco2)n1	-9.6	0.9	nt	11.3
COc1ccccc1OCC(=O)Nc1ccc(-c2nnc(-c3ccco3)o2)cc1	-24.1	-0.2	11.9*	4.1
COC(=O)c1ccc(C(=O)N(C)C2CCCN(Cc3ccccc3F)C2)cc1 (stereo unspecified)	-8.6	-0.9	1.2	6.1
C[C@@H]1CCCCO[C@@H](CN(C)C(=O)NC2CCCCC2)[C@@H](C)CN([C@@H](C)CO)C(=O)c2cc(NC(=O)Nc3ccc(C(F)(F)F)cc3)ccc2O1	nt	-3.9	-0.9	nt
Cc1ccc(-c2nnc3n2N=C(c2ccccc2Br)CS3)cc1	1.3	1.9	nt	58.8*
CCCNC(=O)Nc1ccc2c(c1)C(=O)N(C)[C@H]1CC[C@H](CC(=O)NC3CCC3)O[C@@H]1CO2	nt	0.9	14.4*	nt
O=C(Nc1ccc(O)cc1)/C(=C\c1cccs1)NC(=O)c1ccccc1	-13.4	nt	19.1*	4.1
O=C(O)c1nn(CCOc2cccc(Br)c2)c(=O)c2ccccc12	-12.7	0.6	-4.0	52.3*
CC(=O)c1cn(CC(=O)Nc2cccc(C)c2C)c2ccccc12	-27.6	-0.6	1.7	1.6
CCCNC(=O)[C@@H]1[C@@H](CO)[C@@H]2Cn3c(cccc3=O)[C@@H]2N1C(=O)C1CC1	nt	nt	-1.3	nt
O=C(CN1C(=O)NC2(CCCc3ccccc32)C1=O)NCC(F)(F)F (stereo unspecified)	-9.1	nt	-0.6	8.3
COc1cc(N=Nc2c(C)n(C)n(-c3ccccc3)c2=O)ccc1N	1.6	0.5	14.1*	2.1
O=CN(c1ccccc1)c1ccc2ccccc2c1	-5.9	nt	13.0*	11.7
CC(C)CN1CCN(CC#Cc2ccccc2)CC1CCO (stereo unspecified)	-8.2	nt	10.1*	-8.0
CCC(=O)N1CC[C@@H]2[C@@H](CO)N(C)c3ccc(-c4ccccc4)cc3[C@@H]21	nt	36.6	21.5*	nt
CC1(C)OC2C(O1)[C@@H](CO)O[C@H]2n1cnc2c(N)ncnc21 (stereo partly specified)	-2.1	nt	13.6*	3.7
CC(C)c1ccc(N(CC(=O)NCc2ccc(F)cc2)C(=O)c2snc(C(N)=O)c2N)cc1	-2.3	-1.9	1.5	66.5*
O=C(c1cc2ccccc2o1)N1CCN(S(=O)(=O)/C=C/c2ccccc2)CC1	-20.0	4.2	1.2	36.9
O=C(/C=C/c1ccc(O)cc1)c1ccccc1	-67.5	nt	15.2*	-1.9
Cc1c(N(C)C(=O)c2ccco2)c(=O)n(-c2ccccc2)n1C	-13.0	1.4	nt	1.8
COc1cc(/C=C(/NC(=O)c2ccccc2)C(=O)Nc2ccccc2)c([N+](=O)[O-])cc1OC	-35.0	0.2	nt	-3.7
